Source: PubChem BioAssay (NCATS)
Active and inactive are the calls of the source. A call without a number means that no potency is given here. Calls come from the whole dose curve; as a rule, active = well fitted inhibition curve with a large enough effect; inconclusive = small, poorly fitted or top-dose-only effect; inactive = no such curve, though single readings can be large or run the other way.

Each compound was assayed against Pyruvate kinase (Leishmania mexicana) (UniProt Q27686) (assay: qHTS Validation Assay for Inhibitors of Leishmania Mexicana Pyruvate Kinase (AID 945)). Conditions: purified L. mexicana pyruvate kinase, enzyme activity, E451W mutant enzyme; series mostly up to 57.5 µM.
Sequence of Pyruvate kinase (Leishmania mexicana) (Q27686 2-499 E452W): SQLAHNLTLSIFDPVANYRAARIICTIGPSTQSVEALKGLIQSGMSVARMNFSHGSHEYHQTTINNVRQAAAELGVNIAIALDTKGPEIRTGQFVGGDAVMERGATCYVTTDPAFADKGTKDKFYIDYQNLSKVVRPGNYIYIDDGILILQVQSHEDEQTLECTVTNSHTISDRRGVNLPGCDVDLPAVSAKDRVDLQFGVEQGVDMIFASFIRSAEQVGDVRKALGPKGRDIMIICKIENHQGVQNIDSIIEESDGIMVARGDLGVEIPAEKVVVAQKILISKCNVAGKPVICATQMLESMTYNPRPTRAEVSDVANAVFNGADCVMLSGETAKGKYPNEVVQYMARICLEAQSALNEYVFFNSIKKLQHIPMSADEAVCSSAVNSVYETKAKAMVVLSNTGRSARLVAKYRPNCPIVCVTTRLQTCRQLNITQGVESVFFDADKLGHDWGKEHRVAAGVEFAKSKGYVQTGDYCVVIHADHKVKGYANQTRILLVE
Description: NIH Molecular Libraries Screening Centers Network [MLSCN]
NIH Chemical Genomics Center [NCGC]
PI names: Malcom Walkinshaw, Hugh Morgan and Linda Gilmore
University of Edinburgh, Edinburgh, UK
Species of Leishmania are responsible for a wide spectrum of diseases throughout the tropics and subtropics, ranging from self-healing ulcers to highly disfiguring lesions and serious, often lethal visceral diseases, such as kala-azar. In Leishmania spp. it has been shown that both sugar uptake and gluconeogenesis are necessary to synthesize sufficient hexose-phosphate required for the production of glycoconjugates and the intracellular polysaccharide mannan which are essential for both replication and virulence of the parasites. Therefore, most of the enzymes participating in glycolysis and gluconeogenesis are expected to be essential (Naderer et al., 2006). The assay described here targets pyruvate kinase from Leishmania mexicania (LmPYK) that was obtained as a highly purified preparation from the University of Edinburgh (E451W mutant was provided). A 1536 well assay protocol was set up and validated by screening the LOPAC library in triplicate as an eight point concentration-titration series using the qHTS platform developed at the NCGC.
NCGC Assay Protocol Summary:
Three uL of substrate mix (final concentrations, 50 mM imidazole pH 7.2, 50 mM KCl, 7 mM MgCl2, 0.5 mM PEP, 0.1 mM ADP, 0.01% Tween 20, 0.05% BSA) was dispensed into white solid medium binding Greiner 1536 well plates. 23 nL of compound were delivered by a pin tool and 1 uL of enzyme mix (final concentration, 0.2 nM LmPYK, 50 mM imidazole pH 7.2, 0.05% BSA) was added. Plates were covered with stainless steel gasket-lined lids and incubated at room temperature for 1 hour. Two uL of detection and kinase stop mix (PKLight, Lonza) was added, and luminescence read by a ViewLux (Perkin Elmer) at 2 second exposure/plate using 2x binning. Controls on each plate were as follows: column 1, sixteen-point titration (1:2 dilutions) in duplicate the LmPK activator LOPAC-C8145 beginning at 57 uM final concentration; column 2, sixteen-point titration (1:2 dilutions) in duplicate activator LOPAC-S4063 beginning at 57 uM final concentration; column 3, column 4 DMSO only. Data were normalized to the neutral control (column 3).
In the case of O=c1[nH]c(=O)n([C@H]2C[C@H](O)[C@@H](CO)O2)cc1Br, the Potency is reported as “inactive”.
C(=C\c1ccccc1)/CN1CCN(C(c2ccccc2)c2ccccc2)CC1 was tested, and the Potency was “inactive”.
For COC(=O)[C@@H](N)Cc1ccc(O)c(O)c1, the Potency was “inactive”.
With C[C@H](CS)C(=O)N1CCC[C@H]1C(=O)O the Potency was “inactive”.
O=C1CC2(CCCC2)CC(=O)N1CCCCN1CCN(c2ncccn2)CC1 was tested, and the Potency was “inactive”.
CC(C)[N+](C)(CCOC(=O)C1c2ccccc2Oc2ccccc21)C(C)C was tested, and the Potency was “inactive”.
For C[N+](C)(C)CCCCCCCCCC[N+](C)(C)C, the Potency was “inactive”.
FC(F)(F)c1ccccc1-n1ccnc1 was tested, and the Potency was “inactive”.
With CN1CCN(CC(=O)N2c3ccccc3C(=O)Nc3cccnc32)CC1 the Potency was “inactive”.
In the case of CN(C)CC/C=C1\c2ccccc2COc2ccccc21, the Potency is reported as “inactive”.
In the case of CCNC(=O)N1CCN(CCCC(c2ccc(F)cc2)c2ccc(F)cc2)CC1, the Potency is reported as “inactive”.
In the case of CC(C)NNC(=O)c1ccncc1, the Potency is reported as “inactive”.
In the case of CN(C)CCN(Cc1cccs1)c1ccccn1, the Potency is reported as “inactive”.
In the case of C#CCN(C)CCCOc1ccc(Cl)cc1Cl, the Potency is reported as “inactive”.
CN(C)C(=O)Oc1ccc[n+](C)c1 was tested, and the Potency was “inactive”.
With NC(=O)N1c2ccccc2C=Cc2ccccc21 the Potency was “inactive”.
With COc1ccc(CN(CCN(C)C)c2ccccn2)cc1 the Potency was “inactive”.
With CNCCCN1c2ccccc2CCc2ccccc21 the Potency was “inactive”.
CCc1cccc(N(C)C(N)=Nc2cccc3ccccc23)c1 was tested, and the Potency was “inactive”.
With CCN(CC)CC(=O)Nc1c(C)cccc1C the Potency was “inactive”.
In the case of c1cc(CN2CCCCC2)cc(OCCCNc2nc3ccccc3s2)c1, the Potency is reported as “inactive”.
With CCO/C([O-])=N/c1c[n+](N2CCOCC2)no1 the Potency was “inactive”.
In the case of Brc1c(NC2=NCCN2)ccc2nccnc12, the Potency is reported as “inactive”.
For NCCCNCCSP(=O)(O)O, the Potency was “inactive”.
O=C(CCNNC(=O)c1ccncc1)NCc1ccccc1 was tested, and the Potency was “inactive”.
With COc1cc(C(=O)OCCCN2CCCN(CCCOC(=O)c3cc(OC)c(OC)c(OC)c3)CC2)cc(OC)c1OC the Potency was “inactive”.
COCC(=O)O[C@]1(CCN(C)CCCc2nc3ccccc3[nH]2)CCc2cc(F)ccc2[C@@H]1C(C)C was tested, and the Potency was “inactive”.
For C[C@]12CCC(=O)C=C1CC[C@@H]1[C@@H]2CC[C@@]2(C)[C@H]1CC[C@]2(O)C(=O)CO, the Potency was “inactive”.
For CCCOc1ccccc1-c1nc2n[nH]nc2c(=O)[nH]1, the Potency was “inactive”.
In the case of CN(C(=O)CCCOc1ccc2[nH]c(=O)ccc2c1)C1CCCCC1, the Potency is reported as “inactive”.
CN/C(=C\[N+](=O)[O-])NCCSCc1ccc(CN(C)C)o1 was tested, and the Potency was “inactive”.
With C[N+](C)(C)CCOC(N)=O the Potency was “inactive”.
In the case of COC(=O)[C@H]1[C@H]2C[C@@H]3c4[nH]c5cc(OC)ccc5c4CCN3C[C@H]2C[C@@H](OC(=O)c2cc(OC)c(OC)c(OC)c2)[C@@H]1OC, the Potency is reported as “inactive”.
With N[C@@H](COP(=O)(O)O)C(=O)O the Potency was “inactive”.
For CCCCNC(=O)NS(=O)(=O)c1ccc(C)cc1, the Potency was “inactive”.
In the case of CCn1nc(C(=O)O)c(=O)c2cc3c(cc21)OCO3, the Potency is reported as “inactive”.
In the case of C[C@]12CCC(=O)C=C1CC[C@@H]1[C@@H]2C(=O)C[C@@]2(C)[C@H]1CC[C@]2(O)C(=O)CO, the Potency is reported as “inactive”.
C[N+](C)(C)CCOC(=O)CCC(=O)OCC[N+](C)(C)C was tested, and the Potency was “inactive”.
In the case of Cc1ccc(=O)n(-c2ccccc2)c1, the Potency is reported as “inactive”.
In the case of CC[N+](C)(C)c1cccc(O)c1, the Potency is reported as “inactive”.
